Tests used:
Assay in all cases: log2 ratio of Biotin-Ahx-Ub-VS probe labelling (fragment/DMSO); higher = less target engagement (more negative = stronger competition), active = hit call of the paper (q ≤ 0.05, log2 ratio ≤ -1)
Settings in all cases: compound concentration: 200 uM; treatment time: 3 h
USP34 = USP34 (UniProt Q70CQ2)
Summary of the method: (§1)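 Labelled DUBs from HEK293T lysate were NeutrAvidin-enriched, digested with LysC and trypsin, and run by diaPASEF LC-MS/MS. Before that, each 495 µg sample in Tris/CHAPS/IGEPAL buffer with protease inhibitors was treated in triplicate with fragment at 200 µM or vehicle for 3 h, then with Biotin-Ahx-Ub-VS at 0.5 µM final for 1 h. Values are average log2 ratios of fragment over vehicle by unpaired t-test, based on global-median-normalised Spectronaut label-free quantities from proteins with ≥2 unique peptides.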

USP36 = target: T1, USP36 (UniProt Q9P275)
T1 sequence (whole entry): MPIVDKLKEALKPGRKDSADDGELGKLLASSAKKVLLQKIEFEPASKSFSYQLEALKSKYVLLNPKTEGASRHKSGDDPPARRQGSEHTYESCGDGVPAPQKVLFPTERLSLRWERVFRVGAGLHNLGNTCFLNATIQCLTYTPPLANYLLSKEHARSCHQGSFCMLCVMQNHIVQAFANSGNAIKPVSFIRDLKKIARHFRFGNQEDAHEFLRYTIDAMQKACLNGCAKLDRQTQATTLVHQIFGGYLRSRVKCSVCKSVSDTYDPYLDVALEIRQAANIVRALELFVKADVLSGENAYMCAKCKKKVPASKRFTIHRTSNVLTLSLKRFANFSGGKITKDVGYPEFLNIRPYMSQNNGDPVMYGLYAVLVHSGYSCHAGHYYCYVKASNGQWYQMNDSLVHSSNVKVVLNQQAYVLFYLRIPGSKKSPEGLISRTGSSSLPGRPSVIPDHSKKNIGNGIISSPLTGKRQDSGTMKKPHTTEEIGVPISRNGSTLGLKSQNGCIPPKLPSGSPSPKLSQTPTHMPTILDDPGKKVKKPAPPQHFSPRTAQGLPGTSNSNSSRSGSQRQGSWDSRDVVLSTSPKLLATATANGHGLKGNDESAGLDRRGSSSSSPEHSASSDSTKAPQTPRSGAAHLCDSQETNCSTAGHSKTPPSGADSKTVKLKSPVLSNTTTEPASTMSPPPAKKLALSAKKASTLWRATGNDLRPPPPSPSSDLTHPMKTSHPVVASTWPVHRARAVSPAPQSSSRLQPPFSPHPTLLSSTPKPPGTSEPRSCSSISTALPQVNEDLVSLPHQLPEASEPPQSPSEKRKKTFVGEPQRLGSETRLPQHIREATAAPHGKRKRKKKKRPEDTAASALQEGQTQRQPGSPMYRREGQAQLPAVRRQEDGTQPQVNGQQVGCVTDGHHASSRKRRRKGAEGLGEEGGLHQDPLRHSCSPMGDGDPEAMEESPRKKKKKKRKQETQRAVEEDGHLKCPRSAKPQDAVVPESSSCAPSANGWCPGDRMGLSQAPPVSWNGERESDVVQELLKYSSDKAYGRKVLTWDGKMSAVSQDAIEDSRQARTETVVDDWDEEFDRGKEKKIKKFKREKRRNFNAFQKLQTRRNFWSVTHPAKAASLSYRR
Summary of the method: as §1

USP38 = target: T2, USP38 (UniProt Q8NB14)
T2 sequence (whole entry): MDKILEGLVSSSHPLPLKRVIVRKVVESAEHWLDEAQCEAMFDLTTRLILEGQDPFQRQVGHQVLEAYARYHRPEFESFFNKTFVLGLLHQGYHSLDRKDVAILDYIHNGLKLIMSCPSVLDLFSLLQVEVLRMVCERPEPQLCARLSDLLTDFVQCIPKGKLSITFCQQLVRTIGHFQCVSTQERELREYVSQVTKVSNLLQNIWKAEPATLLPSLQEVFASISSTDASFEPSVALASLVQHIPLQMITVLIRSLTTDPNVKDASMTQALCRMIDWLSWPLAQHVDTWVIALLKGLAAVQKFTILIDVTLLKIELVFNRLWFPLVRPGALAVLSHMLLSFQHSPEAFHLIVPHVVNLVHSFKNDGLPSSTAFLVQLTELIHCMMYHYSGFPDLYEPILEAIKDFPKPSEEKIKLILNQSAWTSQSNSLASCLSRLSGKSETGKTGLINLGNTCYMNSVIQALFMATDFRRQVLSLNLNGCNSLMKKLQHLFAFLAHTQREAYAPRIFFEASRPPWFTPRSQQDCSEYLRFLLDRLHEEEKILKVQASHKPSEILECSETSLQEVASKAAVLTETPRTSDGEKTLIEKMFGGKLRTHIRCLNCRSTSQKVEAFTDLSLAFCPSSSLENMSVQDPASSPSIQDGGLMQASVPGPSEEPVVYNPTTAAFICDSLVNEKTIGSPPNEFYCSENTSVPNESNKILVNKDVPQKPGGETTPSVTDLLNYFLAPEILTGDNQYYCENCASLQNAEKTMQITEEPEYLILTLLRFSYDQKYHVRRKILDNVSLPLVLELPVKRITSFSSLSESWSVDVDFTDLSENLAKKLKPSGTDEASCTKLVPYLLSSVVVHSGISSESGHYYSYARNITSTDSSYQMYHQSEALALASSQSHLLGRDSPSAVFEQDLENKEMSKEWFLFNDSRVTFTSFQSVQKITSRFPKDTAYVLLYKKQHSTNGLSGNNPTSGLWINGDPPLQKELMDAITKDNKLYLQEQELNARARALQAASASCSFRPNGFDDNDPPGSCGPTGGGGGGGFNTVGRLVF
Summary of the method: as §1

USP39 = target: T3, USP39 (UniProt Q53GS9)
T3 sequence (whole entry): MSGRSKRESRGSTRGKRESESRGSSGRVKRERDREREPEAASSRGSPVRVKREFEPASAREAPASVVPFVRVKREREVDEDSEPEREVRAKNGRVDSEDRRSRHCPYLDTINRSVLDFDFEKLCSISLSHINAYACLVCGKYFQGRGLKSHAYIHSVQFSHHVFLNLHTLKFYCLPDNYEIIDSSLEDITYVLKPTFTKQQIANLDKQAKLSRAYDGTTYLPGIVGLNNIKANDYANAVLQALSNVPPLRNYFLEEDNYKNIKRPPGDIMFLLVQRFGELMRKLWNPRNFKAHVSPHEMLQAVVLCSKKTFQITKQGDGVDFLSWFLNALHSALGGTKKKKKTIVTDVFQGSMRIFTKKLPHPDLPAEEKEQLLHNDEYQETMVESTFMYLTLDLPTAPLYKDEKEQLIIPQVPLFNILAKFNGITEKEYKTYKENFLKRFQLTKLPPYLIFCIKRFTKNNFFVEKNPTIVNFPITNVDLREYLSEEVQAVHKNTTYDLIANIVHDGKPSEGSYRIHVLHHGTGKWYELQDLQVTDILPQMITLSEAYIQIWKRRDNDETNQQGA
Summary of the method: as §1

USP4 = target: T4, USP4 (UniProt Q13107)
T4 sequence (whole entry): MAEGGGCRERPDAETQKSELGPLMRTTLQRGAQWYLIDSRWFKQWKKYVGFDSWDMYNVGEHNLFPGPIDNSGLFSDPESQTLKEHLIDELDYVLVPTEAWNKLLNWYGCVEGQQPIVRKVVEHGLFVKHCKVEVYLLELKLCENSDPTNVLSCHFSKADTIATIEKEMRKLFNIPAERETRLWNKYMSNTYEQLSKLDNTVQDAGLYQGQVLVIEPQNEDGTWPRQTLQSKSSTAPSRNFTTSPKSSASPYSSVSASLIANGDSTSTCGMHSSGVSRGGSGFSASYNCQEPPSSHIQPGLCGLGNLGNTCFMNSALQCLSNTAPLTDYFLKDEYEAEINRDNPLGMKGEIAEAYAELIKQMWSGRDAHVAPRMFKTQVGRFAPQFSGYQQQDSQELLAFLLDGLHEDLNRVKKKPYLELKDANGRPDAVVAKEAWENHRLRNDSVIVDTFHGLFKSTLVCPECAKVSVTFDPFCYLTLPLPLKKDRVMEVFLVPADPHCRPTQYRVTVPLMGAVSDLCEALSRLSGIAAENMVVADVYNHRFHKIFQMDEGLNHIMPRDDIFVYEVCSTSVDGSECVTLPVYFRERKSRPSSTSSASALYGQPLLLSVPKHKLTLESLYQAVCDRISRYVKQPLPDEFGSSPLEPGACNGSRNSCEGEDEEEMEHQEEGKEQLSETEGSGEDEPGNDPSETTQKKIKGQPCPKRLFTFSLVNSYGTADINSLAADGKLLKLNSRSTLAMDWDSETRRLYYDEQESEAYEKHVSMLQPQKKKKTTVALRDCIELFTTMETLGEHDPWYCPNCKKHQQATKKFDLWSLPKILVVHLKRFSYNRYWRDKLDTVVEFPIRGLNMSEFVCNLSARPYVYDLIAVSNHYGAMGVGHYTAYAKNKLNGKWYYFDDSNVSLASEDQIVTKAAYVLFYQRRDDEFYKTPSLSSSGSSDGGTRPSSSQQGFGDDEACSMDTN
Summary of the method: as §1

Measured: log2 ratio of Biotin-Ahx-Ub-VS probe labelling

USP34, sequence (Q70CQ2 whole entry, the tested form may be a part): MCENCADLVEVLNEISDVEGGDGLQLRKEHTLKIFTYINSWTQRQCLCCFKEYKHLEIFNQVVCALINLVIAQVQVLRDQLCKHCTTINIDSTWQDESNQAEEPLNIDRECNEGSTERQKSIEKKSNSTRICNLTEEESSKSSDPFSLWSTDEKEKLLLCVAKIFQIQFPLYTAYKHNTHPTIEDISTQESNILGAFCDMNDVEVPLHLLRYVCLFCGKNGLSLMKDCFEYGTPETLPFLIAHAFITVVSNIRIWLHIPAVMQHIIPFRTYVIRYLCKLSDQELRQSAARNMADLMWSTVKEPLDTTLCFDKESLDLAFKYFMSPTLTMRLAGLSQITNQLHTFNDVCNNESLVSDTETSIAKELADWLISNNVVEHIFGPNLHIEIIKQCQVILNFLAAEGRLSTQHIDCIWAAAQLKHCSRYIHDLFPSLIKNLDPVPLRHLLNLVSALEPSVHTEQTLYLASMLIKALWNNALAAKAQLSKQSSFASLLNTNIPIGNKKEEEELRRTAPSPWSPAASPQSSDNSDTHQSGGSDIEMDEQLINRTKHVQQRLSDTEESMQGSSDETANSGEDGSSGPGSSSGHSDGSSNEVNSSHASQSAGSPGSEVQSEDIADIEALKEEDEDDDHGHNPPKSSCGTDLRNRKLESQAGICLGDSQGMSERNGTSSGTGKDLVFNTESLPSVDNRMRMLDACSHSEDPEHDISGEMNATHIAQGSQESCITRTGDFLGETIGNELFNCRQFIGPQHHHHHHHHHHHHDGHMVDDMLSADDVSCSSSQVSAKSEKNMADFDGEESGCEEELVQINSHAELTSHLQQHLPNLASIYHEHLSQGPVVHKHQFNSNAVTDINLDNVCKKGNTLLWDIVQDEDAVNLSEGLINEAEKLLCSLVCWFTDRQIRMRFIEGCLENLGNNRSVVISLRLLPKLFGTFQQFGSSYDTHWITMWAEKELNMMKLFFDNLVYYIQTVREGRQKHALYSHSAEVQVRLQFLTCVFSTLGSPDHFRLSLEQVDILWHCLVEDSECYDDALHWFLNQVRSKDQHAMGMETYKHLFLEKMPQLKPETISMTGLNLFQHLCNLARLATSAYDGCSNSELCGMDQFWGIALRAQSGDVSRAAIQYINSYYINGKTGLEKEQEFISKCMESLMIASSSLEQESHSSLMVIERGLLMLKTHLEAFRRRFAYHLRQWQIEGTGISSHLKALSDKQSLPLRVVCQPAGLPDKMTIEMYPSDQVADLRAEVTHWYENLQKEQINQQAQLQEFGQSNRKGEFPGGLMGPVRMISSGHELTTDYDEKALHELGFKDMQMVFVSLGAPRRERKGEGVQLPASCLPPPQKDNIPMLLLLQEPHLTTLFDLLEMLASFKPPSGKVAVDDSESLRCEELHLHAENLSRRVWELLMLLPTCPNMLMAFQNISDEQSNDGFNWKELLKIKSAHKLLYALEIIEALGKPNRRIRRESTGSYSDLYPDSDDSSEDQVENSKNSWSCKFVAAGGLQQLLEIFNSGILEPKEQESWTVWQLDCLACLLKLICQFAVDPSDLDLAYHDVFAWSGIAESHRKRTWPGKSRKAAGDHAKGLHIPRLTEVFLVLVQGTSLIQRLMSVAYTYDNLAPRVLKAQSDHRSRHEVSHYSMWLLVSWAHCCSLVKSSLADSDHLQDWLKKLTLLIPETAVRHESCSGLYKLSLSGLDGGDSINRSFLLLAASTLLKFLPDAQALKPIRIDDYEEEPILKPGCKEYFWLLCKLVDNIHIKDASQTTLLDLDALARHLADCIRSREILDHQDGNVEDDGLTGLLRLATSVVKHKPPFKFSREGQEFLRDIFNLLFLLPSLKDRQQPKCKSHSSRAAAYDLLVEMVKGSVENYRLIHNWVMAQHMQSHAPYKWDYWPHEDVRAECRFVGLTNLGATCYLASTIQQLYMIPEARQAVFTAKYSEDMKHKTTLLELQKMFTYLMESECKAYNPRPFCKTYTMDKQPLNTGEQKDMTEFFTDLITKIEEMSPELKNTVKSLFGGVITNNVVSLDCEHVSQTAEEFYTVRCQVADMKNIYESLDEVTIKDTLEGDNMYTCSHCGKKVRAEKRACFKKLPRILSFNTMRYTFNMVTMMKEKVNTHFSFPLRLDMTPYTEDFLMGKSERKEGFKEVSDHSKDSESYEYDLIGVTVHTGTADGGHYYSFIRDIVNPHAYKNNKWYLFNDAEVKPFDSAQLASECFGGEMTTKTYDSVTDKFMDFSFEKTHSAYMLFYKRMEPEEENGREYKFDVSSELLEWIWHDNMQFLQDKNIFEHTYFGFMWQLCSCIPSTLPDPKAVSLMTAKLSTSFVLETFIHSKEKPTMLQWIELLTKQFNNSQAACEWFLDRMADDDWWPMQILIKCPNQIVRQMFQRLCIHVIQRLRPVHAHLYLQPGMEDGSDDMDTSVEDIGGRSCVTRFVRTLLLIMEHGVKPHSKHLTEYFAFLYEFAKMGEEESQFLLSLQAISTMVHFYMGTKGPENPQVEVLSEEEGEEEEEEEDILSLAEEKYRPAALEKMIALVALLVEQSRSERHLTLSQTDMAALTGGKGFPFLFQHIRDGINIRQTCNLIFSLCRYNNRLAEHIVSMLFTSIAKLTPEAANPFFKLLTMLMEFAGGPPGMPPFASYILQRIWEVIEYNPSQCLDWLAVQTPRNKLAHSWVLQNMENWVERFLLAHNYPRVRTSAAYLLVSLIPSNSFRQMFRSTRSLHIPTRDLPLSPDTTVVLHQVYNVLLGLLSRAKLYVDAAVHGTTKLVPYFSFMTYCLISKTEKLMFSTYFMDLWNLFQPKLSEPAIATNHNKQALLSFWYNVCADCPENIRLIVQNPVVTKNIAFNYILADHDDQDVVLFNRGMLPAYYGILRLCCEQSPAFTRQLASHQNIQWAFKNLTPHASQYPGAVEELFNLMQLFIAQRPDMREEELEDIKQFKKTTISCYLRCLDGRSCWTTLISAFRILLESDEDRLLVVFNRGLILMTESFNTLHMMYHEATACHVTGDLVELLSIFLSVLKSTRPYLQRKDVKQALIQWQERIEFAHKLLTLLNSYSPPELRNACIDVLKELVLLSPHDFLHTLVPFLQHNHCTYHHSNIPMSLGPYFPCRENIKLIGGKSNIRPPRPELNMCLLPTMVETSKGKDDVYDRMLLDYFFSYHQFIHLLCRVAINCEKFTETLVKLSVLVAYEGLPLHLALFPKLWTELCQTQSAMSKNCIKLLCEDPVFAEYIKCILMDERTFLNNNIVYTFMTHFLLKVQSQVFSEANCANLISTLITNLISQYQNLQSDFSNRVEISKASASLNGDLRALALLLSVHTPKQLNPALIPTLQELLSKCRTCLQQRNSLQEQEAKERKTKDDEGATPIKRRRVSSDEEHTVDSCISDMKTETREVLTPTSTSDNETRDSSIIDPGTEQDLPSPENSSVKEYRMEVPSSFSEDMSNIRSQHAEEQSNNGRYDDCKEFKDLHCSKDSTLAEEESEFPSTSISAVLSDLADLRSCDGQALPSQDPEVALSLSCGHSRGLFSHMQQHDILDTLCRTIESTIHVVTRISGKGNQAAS

Cc1ccccc1OCC(=O)N1CCN(C(=O)CCl)CC1
inactive: USP34 -0.131 | USP36 -0.102 | USP38 -0.159 | USP39 0.114 | USP4 -0.0294
